# Assay results taken from publication PMC7862700, “An all-to-all approach to the identification of sequence-specific readers for epigenetic DNA modifications on cytosine”.
# Legend:
# Test in all cases: DAPPL (digital affinity profiling via proximity ligation, sequencing); 10 mM Tris-HCl pH 7.5, 50 mM NaCl, 1 mM DTT, 4% glycerol, room temperature, 30 min; GST-TFs on glutathione beads, 16-mer random dsDNA library, 0.1% formaldehyde crosslink after washing; high values mean tight binding
# [1] = target: T1, FLI1 (Homo sapiens, UniProt Q01543 1-452); details: protein: recombinant; tags: N-terminal GST; dsDNA, one strand shown
# T1 sequence: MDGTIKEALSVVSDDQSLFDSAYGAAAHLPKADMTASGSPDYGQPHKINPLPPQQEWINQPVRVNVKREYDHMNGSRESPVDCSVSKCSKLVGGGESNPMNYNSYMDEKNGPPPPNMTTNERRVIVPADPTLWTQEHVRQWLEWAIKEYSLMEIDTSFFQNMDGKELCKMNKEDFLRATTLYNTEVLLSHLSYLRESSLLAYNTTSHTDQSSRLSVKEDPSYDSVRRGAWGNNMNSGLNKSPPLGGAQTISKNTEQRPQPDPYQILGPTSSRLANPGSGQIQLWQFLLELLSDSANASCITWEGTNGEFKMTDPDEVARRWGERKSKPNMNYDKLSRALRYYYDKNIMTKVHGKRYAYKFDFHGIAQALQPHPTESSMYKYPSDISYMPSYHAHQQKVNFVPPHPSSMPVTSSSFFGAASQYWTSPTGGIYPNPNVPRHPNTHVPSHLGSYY
# Summary of the method: (§1)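 GST fusions of human transcription factors were expressed in yeast and captured with glutathione beads. Once given DNA barcodes and pooled alongside a tag-only sample, they were incubated for 30 min at room temperature with 200 nmole of a random double-stranded 16-mer DNA library in Tris/NaCl/DTT/glycerol buffer, then washed, crosslinked (0.1% formaldehyde), proximity-ligated, PCR-amplified and sequenced on an Illumina NextSeq500. The binding signal of each hexamer is its read frequency for a factor divided by its frequency for the tag-only sample.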
# [2] = target: T2, ELK1 (Homo sapiens, UniProt P19419 1-428); details: protein: recombinant; tags: N-terminal GST; dsDNA, one strand shown
# T2 sequence: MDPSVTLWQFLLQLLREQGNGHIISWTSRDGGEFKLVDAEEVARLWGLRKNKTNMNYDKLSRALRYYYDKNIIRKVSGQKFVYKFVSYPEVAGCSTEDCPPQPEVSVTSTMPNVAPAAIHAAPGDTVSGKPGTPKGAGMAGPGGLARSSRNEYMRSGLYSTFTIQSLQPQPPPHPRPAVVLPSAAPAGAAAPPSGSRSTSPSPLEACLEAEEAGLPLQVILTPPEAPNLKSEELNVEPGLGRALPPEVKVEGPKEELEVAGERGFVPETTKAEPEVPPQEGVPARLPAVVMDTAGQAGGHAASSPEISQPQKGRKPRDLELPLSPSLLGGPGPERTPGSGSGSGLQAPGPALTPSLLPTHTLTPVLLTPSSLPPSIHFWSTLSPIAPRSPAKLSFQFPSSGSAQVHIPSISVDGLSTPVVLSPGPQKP
# Summary of the method: as §1
# [3] = target: T3, GABPA (Homo sapiens, UniProt Q06546 1-454); details: protein: recombinant; tags: N-terminal GST; dsDNA, one strand shown
# T3 sequence: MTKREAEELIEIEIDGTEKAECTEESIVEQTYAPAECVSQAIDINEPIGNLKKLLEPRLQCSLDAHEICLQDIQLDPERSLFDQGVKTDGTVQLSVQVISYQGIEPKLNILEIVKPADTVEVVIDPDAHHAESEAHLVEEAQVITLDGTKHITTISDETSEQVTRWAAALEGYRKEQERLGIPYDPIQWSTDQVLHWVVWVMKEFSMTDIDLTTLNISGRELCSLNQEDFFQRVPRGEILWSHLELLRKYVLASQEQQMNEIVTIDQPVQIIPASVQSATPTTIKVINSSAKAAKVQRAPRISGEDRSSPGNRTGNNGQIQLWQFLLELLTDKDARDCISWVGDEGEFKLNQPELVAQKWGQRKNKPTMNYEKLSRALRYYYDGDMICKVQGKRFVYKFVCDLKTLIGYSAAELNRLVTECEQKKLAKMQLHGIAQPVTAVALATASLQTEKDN
# Summary of the method: as §1
# [4] = target: T4, ERG (Homo sapiens, UniProt P11308 1-479); details: protein: recombinant; tags: N-terminal GST; dsDNA, one strand shown
# T4 sequence: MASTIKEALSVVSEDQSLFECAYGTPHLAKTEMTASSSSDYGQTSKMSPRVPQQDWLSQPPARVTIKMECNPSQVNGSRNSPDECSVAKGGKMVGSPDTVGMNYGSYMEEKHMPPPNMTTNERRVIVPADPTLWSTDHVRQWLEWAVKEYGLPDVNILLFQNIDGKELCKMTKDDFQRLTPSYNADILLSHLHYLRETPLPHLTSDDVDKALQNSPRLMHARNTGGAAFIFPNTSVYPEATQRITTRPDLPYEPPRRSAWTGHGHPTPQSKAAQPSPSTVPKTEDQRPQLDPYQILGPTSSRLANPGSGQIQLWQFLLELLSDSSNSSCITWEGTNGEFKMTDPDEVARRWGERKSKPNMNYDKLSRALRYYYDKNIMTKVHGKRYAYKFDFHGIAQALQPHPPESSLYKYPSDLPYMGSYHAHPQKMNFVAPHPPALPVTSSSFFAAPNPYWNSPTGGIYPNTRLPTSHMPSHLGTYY
# Summary of the method: as §1
# [5] = target: ELF1 (Homo sapiens, UniProt P32519 1-619); details: protein: recombinant; tags: N-terminal GST; dsDNA, one strand shown
# Summary of the method: as §1
# [6] = target: T5, EHF (Homo sapiens, UniProt Q9NZC4 1-300); details: protein: recombinant; tags: N-terminal GST; dsDNA, one strand shown
# T5 sequence: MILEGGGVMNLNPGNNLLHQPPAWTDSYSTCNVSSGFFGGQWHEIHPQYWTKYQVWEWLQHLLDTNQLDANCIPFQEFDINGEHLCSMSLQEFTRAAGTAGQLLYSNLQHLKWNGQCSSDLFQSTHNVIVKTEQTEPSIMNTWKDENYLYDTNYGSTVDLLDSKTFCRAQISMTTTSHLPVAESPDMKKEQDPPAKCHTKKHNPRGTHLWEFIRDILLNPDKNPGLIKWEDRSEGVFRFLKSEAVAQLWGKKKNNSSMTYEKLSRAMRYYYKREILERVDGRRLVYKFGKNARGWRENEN
# Summary of the method: as §1
# [7] = target: SPI1 (Homo sapiens, UniProt P17947 1-270); details: protein: recombinant; tags: N-terminal GST; dsDNA, one strand shown
# Summary of the method: as §1
# [8] = target: SPIB (Homo sapiens, UniProt Q01892 1-262); details: protein: recombinant; tags: N-terminal GST; dsDNA, one strand shown
# Summary of the method: as §1
# [9] = target: T6, ELK3 (Homo sapiens, UniProt P41970 1-407); details: protein: recombinant; tags: N-terminal GST; dsDNA, one strand shown
# T6 sequence: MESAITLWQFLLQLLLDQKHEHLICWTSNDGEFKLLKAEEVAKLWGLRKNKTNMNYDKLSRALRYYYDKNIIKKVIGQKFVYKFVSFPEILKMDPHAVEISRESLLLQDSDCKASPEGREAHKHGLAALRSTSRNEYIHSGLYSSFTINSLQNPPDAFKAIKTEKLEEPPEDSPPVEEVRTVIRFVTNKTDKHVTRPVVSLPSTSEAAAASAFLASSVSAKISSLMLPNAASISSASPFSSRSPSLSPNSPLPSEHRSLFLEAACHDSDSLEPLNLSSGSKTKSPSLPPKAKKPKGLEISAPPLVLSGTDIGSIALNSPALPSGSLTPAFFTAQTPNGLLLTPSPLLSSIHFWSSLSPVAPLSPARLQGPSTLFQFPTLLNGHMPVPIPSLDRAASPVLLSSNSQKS
# Summary of the method: as §1
# [10] = target: T7, FEV (Homo sapiens, UniProt Q99581 1-238); details: protein: recombinant; tags: N-terminal GST; dsDNA, one strand shown
# T7 sequence: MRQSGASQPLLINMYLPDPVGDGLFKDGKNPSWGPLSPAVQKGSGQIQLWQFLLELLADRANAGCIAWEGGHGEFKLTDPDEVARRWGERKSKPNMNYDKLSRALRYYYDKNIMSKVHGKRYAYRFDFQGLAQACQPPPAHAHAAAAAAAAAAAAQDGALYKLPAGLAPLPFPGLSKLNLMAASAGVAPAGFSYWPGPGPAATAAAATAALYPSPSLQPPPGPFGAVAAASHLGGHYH
# Summary of the method: as §1
# [11] = target: ETV5 (Homo sapiens, UniProt P41161 1-510); details: protein: recombinant; tags: N-terminal GST; dsDNA, one strand shown
# Summary of the method: as §1
# [12] = target: HSF1 (Homo sapiens, UniProt Q00613 1-529); details: protein: recombinant; tags: N-terminal GST; chain copies: 3; dsDNA, one strand shown
# Summary of the method: as §1
# [13] = target: T8, SPIC (Homo sapiens, UniProt Q8N5J4 1-248); details: protein: recombinant; tags: N-terminal GST; dsDNA, one strand shown
# T8 sequence: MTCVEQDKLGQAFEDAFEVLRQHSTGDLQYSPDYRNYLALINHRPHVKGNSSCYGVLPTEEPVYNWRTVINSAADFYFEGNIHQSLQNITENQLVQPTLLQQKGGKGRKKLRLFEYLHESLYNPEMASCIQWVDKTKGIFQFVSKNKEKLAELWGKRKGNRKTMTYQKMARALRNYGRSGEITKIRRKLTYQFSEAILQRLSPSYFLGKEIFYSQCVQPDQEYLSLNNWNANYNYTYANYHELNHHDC
# Summary of the method: as §1
# [14] = target: ELF4 (Homo sapiens, UniProt Q99607 1-663); details: protein: recombinant; tags: N-terminal GST; dsDNA, one strand shown
# Summary of the method: as §1
# [15] = target: T9, ELK4 (Homo sapiens, UniProt P28324-2 1-405); details: protein: recombinant; tags: N-terminal GST; dsDNA, one strand shown
# T9 sequence: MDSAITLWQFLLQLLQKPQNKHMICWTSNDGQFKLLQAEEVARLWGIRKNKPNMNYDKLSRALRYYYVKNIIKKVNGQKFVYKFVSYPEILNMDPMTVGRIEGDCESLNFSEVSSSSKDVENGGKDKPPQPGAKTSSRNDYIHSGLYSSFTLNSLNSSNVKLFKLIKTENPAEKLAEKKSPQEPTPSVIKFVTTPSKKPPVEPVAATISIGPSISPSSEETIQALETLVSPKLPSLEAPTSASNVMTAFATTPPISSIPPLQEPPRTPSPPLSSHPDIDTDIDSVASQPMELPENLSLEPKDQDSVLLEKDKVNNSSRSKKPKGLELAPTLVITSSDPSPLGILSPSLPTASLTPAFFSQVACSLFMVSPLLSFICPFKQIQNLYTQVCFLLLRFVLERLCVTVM
# Summary of the method: as §1
# [16] = target: T10, ETV2 (Homo sapiens, UniProt O00321 1-342); details: protein: recombinant; tags: N-terminal GST; dsDNA, one strand shown
# T10 sequence: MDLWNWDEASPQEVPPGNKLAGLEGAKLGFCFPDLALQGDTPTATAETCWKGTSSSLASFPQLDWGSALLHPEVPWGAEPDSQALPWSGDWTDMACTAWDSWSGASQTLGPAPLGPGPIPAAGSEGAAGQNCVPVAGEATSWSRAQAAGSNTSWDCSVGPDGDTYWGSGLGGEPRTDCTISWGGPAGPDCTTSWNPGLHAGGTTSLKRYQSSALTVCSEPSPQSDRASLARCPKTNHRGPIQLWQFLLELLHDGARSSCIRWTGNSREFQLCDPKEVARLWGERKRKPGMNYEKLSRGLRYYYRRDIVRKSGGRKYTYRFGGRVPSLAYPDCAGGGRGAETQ
# Summary of the method: as §1
# [17] = target: T11, ELF3 (Homo sapiens, UniProt P78545 1-371); details: protein: recombinant; tags: N-terminal GST; dsDNA, one strand shown
# T11 sequence: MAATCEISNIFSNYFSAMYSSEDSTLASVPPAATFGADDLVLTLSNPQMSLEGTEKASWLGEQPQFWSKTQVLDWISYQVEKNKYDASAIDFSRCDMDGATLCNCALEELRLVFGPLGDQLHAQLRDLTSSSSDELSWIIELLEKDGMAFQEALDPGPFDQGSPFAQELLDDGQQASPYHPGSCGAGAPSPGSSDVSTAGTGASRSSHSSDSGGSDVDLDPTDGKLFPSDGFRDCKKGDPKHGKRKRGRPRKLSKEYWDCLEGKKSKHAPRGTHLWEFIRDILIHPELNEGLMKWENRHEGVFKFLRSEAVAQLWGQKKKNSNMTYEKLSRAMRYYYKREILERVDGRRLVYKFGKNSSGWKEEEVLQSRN
# Summary of the method: as §1
# [18] = target: CRX (Homo sapiens, UniProt O43186 1-299); details: protein: recombinant; tags: N-terminal GST; dsDNA, one strand shown
# Summary of the method: as §1
# [19] = target: ETV1 (Homo sapiens, UniProt P50549 1-477); details: protein: recombinant; tags: N-terminal GST; dsDNA, one strand shown
# Summary of the method: as §1
# Chain of ETV1 (P50549 whole entry): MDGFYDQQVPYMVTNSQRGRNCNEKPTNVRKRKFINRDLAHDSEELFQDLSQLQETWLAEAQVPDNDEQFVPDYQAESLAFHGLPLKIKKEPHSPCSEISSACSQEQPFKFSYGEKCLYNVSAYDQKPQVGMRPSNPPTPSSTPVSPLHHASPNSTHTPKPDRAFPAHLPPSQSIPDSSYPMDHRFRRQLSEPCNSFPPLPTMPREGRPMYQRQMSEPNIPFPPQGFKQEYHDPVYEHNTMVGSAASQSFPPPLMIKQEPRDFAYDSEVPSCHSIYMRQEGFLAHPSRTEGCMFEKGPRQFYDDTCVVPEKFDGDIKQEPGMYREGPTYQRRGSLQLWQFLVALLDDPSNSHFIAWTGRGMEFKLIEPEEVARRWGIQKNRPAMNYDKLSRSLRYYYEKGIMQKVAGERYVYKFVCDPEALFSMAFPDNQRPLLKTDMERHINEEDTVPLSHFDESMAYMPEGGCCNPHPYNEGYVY
# Chain of HSF1 (Q00613 whole entry): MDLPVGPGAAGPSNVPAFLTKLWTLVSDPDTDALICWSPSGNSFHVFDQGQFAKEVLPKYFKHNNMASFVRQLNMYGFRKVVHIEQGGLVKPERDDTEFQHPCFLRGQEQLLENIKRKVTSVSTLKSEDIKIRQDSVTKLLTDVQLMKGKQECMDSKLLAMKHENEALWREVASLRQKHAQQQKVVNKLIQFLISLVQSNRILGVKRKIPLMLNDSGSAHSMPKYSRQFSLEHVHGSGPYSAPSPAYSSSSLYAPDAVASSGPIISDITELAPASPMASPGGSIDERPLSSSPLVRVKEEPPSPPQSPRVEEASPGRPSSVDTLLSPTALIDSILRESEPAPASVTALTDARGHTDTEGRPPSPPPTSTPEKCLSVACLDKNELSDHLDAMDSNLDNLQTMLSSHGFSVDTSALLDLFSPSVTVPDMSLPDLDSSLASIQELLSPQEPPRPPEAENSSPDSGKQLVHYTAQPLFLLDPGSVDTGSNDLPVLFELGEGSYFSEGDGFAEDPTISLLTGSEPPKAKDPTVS
# Chain of ELF1 (P32519 whole entry): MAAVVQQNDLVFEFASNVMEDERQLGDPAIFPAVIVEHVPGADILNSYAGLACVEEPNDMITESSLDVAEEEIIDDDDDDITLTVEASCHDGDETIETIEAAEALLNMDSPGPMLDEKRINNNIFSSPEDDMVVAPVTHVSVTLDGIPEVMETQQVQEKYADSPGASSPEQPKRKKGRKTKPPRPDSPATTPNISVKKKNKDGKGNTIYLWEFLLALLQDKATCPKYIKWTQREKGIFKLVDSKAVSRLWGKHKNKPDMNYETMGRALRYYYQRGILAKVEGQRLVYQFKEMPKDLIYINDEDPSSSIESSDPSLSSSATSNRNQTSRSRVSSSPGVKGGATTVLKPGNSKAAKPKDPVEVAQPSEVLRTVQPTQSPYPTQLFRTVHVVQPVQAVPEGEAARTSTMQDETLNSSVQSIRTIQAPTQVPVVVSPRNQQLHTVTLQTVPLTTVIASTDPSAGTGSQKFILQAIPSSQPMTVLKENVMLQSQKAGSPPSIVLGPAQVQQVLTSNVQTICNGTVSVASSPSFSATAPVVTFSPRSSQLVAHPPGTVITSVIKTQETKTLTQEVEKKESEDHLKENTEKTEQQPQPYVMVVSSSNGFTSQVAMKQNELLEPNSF
# Chain of ELF4 (Q99607 whole entry): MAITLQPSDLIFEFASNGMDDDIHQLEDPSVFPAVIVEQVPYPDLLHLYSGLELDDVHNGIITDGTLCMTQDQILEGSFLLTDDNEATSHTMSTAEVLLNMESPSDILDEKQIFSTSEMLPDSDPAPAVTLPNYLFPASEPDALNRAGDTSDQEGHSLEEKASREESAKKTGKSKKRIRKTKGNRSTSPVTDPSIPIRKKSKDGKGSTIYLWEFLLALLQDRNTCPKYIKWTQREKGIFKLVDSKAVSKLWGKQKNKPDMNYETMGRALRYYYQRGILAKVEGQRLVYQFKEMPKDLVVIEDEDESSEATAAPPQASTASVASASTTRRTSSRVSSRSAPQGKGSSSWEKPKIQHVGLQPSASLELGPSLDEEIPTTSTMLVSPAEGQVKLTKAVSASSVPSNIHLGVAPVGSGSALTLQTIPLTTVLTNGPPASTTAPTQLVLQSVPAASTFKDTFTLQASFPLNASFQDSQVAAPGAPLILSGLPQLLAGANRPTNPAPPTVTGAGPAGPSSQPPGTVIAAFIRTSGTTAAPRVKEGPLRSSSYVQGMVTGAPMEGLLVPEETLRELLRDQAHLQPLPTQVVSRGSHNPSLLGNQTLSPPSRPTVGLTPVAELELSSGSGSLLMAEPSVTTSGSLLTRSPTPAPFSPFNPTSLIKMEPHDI
# Chain of ETV5 (P41161 whole entry): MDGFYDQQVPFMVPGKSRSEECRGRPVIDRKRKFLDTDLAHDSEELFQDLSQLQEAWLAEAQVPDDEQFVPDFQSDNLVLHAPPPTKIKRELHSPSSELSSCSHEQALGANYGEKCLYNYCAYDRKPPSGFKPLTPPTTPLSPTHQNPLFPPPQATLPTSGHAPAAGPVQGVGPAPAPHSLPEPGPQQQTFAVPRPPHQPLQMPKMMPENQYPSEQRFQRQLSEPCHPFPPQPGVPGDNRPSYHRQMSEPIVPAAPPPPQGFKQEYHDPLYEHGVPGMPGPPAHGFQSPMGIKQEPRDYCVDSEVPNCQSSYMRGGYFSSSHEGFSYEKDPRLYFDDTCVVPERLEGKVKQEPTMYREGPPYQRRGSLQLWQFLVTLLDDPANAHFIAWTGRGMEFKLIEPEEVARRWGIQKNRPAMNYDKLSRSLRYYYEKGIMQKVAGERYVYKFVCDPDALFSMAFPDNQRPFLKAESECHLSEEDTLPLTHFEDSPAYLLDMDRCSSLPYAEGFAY
# Chain of CRX (O43186 whole entry): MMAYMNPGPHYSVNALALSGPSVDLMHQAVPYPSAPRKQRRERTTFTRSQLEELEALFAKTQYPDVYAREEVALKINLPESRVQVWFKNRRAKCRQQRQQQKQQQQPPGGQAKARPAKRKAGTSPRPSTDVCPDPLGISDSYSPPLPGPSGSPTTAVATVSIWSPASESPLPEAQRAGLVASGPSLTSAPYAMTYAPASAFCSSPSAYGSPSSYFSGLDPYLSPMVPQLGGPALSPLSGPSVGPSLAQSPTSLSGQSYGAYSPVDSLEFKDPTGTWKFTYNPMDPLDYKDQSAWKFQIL
# Chain of SPIB (Q01892 whole entry): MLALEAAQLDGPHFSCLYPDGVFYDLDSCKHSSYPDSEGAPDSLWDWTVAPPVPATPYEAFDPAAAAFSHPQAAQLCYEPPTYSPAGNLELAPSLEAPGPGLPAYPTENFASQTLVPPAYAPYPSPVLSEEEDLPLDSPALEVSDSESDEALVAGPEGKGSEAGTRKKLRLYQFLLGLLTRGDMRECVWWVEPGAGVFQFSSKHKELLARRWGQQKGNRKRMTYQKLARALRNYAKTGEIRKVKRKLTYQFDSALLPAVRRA
sequence,measurement,setting,value
TCCTCT,binding signal,[1],"1.58 fold enrichment (6-mer frequency, TF over GST control)"
same,binding signal,[2],"1.57 fold enrichment (6-mer frequency, TF over GST control)"
same,binding signal,[3],"1.57 fold enrichment (6-mer frequency, TF over GST control)"
same,binding signal,[4],"1.7 fold enrichment (6-mer frequency, TF over GST control)"
same,binding signal,[5],"1.64 fold enrichment (6-mer frequency, TF over GST control)"
same,binding signal,[6],"1.7 fold enrichment (6-mer frequency, TF over GST control)"
same,binding signal,[7],"2.95 fold enrichment (6-mer frequency, TF over GST control)"
same,binding signal,[8],"1.72 fold enrichment (6-mer frequency, TF over GST control)"
same,binding signal,[9],"1.6 fold enrichment (6-mer frequency, TF over GST control)"
same,binding signal,[10],"1.63 fold enrichment (6-mer frequency, TF over GST control)"
same,binding signal,[11],"1.64 fold enrichment (6-mer frequency, TF over GST control)"
same,binding signal,[12],"1.51 fold enrichment (6-mer frequency, TF over GST control)"
same,binding signal,[13],"1.67 fold enrichment (6-mer frequency, TF over GST control)"
same,binding signal,[14],"1.69 fold enrichment (6-mer frequency, TF over GST control)"
same,binding signal,[15],"1.53 fold enrichment (6-mer frequency, TF over GST control)"
same,binding signal,[16],"1.68 fold enrichment (6-mer frequency, TF over GST control)"
same,binding signal,[17],"1.66 fold enrichment (6-mer frequency, TF over GST control)"
same,binding signal,[18],"1.79 fold enrichment (6-mer frequency, TF over GST control)"
same,binding signal,[19],"1.74 fold enrichment (6-mer frequency, TF over GST control)"
